A selection: hits, their analogues and other compounds. The true share with any hit is near 3.8%.
Cardio protect – myocardial damage modulation in H9c2 cells; 360,000 compounds, 0.63% hits; protection from H2O2 cell death, % at 20 µM; H9c2 cardiomyocytes, H2O2 injury protection, ATPLite, 2 h; AID 588492;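 active = compounds giving at least 50% protection of heart cells from peroxide-induced death in the single-dose screen, raw or plate-pattern-corrected value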;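 also: 0% = DMSO wells with peroxide and 100% = DMSO wells without peroxide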
Yeast superoxide – lowers age-related superoxide in aged yeast cells | S. cerevisiae aged cells, superoxide DHE fluorescence; hits give low values | superoxide response (% of plate mean), % at 10 µM | 330,000 compounds, 0.18% hits | AID 2690;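 active = superoxide response under a set limit, about three screen SD below normal, cut at about 65% in these data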;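 also: yeast aged for seven days with compound at 30 °C before DHE staining; 100% = average MFI of all compound-treated wells on the plate with controls excluded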
aDG glyco act – alpha-DG glycosylation activation. 360,000 compounds, 0.22% hits. activation, % at 10 µM. Pro5-aDG cells, alpha-DG glycosylation AlphaScreen (IIH6); 0% Pro5, 100% B10-LARGE cell signal;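 active = activation of at least 8% versus controls, or a plate z-score of at least 8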;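 also: Pro5 are CHO cells carrying HIG-tagged alpha-DG that lacks glycosylation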
MPTP block – permeability transition pore inhibition | isolated mouse mitochondria, Ca2+ swelling absorbance, 30 min | inhibition, % at 10 µM | 360,000 compounds, 1.4% hits;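 active = inhibition of 50% or more, scaled per plate between neutral and stimulator controls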;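 also: 0% = DMSO wells given calcium and 100% = 1 mM EGTA wells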
SUMO Mot1 rescue – inhibitors of SUMOylation pathway: yeast Mot1-301 growth rescue; S. cerevisiae Mot1-301 growth rescue, ATP luminescence, 38.5C; percent above DMSO median, 100 means doubled; growth rescue, % at 18.8 µM; 320,000 compounds, 1% hits; AID 2716;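 active = every valid replicate shows activation above 250% relative to neutral control wells; inactive = the rest, any valid replicate at or below 250%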;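 also: OY570 slx delta 5 strain wells were the positive control but not used for scaling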
FAS-TE inh – inhibitors of human fatty acid synthase thioesterase domain; P49327; recombinant FAS-TE, OMFH fluorogenic substrate, fluorescence endpoint; inhibition, % at 15 µM; 360,000 compounds, 0.67% hits; AID 602261;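 active = compounds whose normalised, plate-corrected inhibition of enzyme fluorescence in the single-dose primary screen is 50% or more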;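 also: 0% = DMSO with enzyme and 100% = substrate without enzyme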
FAS-TE inh conf – confirmation of human fatty acid synthase thioesterase inhibitors; shares compounds with FAS-TE inh; recombinant FAS-TE, OMFH fluorogenic substrate, fluorescence; inhibition, % at 15 µM; 2,300 compounds, 45% hits; AID 624325;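 active = compounds inhibiting the enzyme by at least 50% at 15 µM in any one of the replicates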;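 also: 0% = enzyme with DMSO only and 100% = wells lacking enzyme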
* hit, by the source's call; . = no result given.

SMILES	Cardio protect	Yeast superoxide	aDG glyco act	MPTP block	SUMO Mot1 rescue	FAS-TE inh	FAS-TE inh conf
CN(C)CC/C=C1\c2ccccc2Sc2cc(F)c(Cl)cc21	3	94	1	-6	-1	5	.
CCOC1=C2[C@H]([C@H]3C(=O)N(c4ccccc4)C(=O)[C@H]3C1)[C@@H](C(C)C)N(S(=O)(=O)c1ccc(C)cc1)[C@H]2c1ccccc1	2	.	0	1	.	58*	21
COc1ccc(C2=NOC(COc3ccc([N+](=O)[O-])cc3)C2)cc1 (stereo not given)	-5	107	0	1	21	54*	26
CCN(CC(=O)NCc1cccs1)S(=O)(=O)c1ccc([N+](=O)[O-])cc1	-9	124	0	0	-12	52*	52*
CCOC(=O)c1ccccc1NC(=O)COC(=O)c1cc([N+](=O)[O-])ccc1N1CCOCC1	-9	106	0	0	-3	53*	19
O=c1cc2c(nn1Cc1cccc([N+](=O)[O-])c1)-c1ccccc1CC2	5	89	1	0	-10	71*	24
C[C@H](NC(=O)c1nc[nH]c1C(=O)NC1CCNCC1)C(=O)OC(C)(C)C	-2	104	0	-1	-10	-14	.
Cc1cc(OCc2nc(N)nc(N)c2-c2ccc(Cl)c(Cl)c2)ccc1[N+](=O)[O-]	-16	.	0	2	.	51*	12
CC(C)(C)OC(=O)N1CCC(c2cc(=O)n3[nH]cc(C(=O)Nc4ccc(F)c(Cl)c4)c3n2)CC1	10	91	0	49	2	77*	64*
CC[C@]1(c2cccc(C)c2)C(=O)N(C(=O)OC)N1C(=O)OC	10	104	0	-2	54	62*	59*
Cc1ccsc1C(=O)NC(C)c1ccccc1 (stereo not given)	5	82	0	0	215	-5	.
CCOC(=O)C1=CCC(c2ccccc2Cl)N(S(=O)(=O)c2ccc(C)cc2)C1 (stereo not given)	-4	.	0	1	.	16	.
O=C(O)c1ccc(CNC(=O)C2CCN(S(=O)(=O)c3cccs3)CC2)cc1	7	.	0	0	.	-6	.
Cc1ccc(N2C(=O)C3CC(c4ccccc4)=C4C5C=CC(C6C(=O)N(c7ccc(C)cc7C)C(=O)C56)C4C3C2=O)c(C)c1 (stereo not given)	-5	104	0	1	8	100*	44*
COc1ccc(S(=O)(=O)N2CCC(C(=O)N[C@H](C(=O)N3CCCCCC3)C(C)C)CC2)cc1	-4	97	0	-4	-5	-6	.
O=C(/C=C/c1ccccc1)NCCSCc1ccccc1Cl	2	98	0	-4	7	23	.
COc1cc(C(=O)Nc2ccc3nc(N4CCOCC4)sc3c2)cc(OC)c1OC	16	117	0	-1	9	1	.
Cc1nc2ccccc2cc1C(=O)NCc1ccccc1	-9	98	0	14	-8	-4	.
Cc1ccc2cc(CN(CCc3ccccc3)C(=S)NCCCN(C)C)c(=O)[nH]c2c1	-1	93	0	0	10	-3	.
Cn1cc(Br)c(C(=O)N2CCCCCC2)n1	2	.	0	-1	.	-3	.
COc1ccc(NC(=O)c2ccco2)cc1NC(=O)c1ccco1	-3	98	0	-2	60	-4	.

Screens as filed in PubChem.
